# Screening data deposited in PubChem BioAssay by National Center for Advancing Translational Sciences (NCATS).
# Sampled rows, rich in hits. Any-hit rate of the full collection: about 8%.
# Lassa entry – Lassa virus entry inhibition; Lassa virus pseudotyped entry inhibition, cell-based qHTS; Potency, µM (highest dose often 49.2 µM), inactives show top-dose activity change, negative = inhibition, most hits filed as inhibitors; 18,000 tested, 4.1% active; AID 720533
# Marburg entry – Marburg virus entry inhibition | Marburg virus pseudotype entry/binding inhibition, cell-based | Potency, µM (highest dose often 49.2 µM), inactives show top-dose activity change, negative = inhibition, hits mostly inhibitors | 18,000 tested, 6.5% active | AID 720532
# Numbers without * were called inactive; ? = inconclusive; . = no result shown; ! = not active in a repeat; [ ] = another dose, or the depositor's remark. The call rests on the fitted dose curve; tested in HEK293 cells. On the % scale 0 is the no-effect control and ±100 the full control effect; potency means the concentration at half of the fitted maximal effect.
SMILES,Lassa entry,Marburg entry
CN(C)Cc1ccccc1-c1ccc2ncnc(NCc3ccccc3)c2c1,0%,?
CCN(CCO)CCCC(C)Nc1ccnc2cc(Cl)ccc12 (configuration not stated),-17%,1.3µM*
CS(=O)(=O)c1ccc(-c2cccc3c2OC(CNC(=O)c2ccnc(Cl)c2)C3)cc1 (configuration not stated),7%,9%
COC(=O)N[C@@H](c1ccccc1)C(C(=O)OC)C(=O)OC,-9%[8.59 µM],45%[8.59 µM]
Fc1ccc(-c2nn3ccccc3c2-c2ccncc2)cc1,-15%,?
CC[C@@]1([C@@H]2O[C@@H]([C@H]3O[C@@](O)(CO)[C@H](C)C[C@@H]3C)C[C@@H]2C)CC[C@H]([C@]2(C)CC[C@]3(C[C@H](O)[C@@H](C)[C@@H]([C@@H](C)[C@@H](OC)[C@H](C)C(=O)O)O3)O2)O1 (stereo in doubt),2.8µM*!,4µM*!
CCOc1ccc(/C=C/C(=O)c2cccs2)cc1,14%,6%
O=c1[nH]c2ccccc2n1CCCN1CCC(n2c(=O)[nH]c3cc(Cl)ccc32)CC1,?,13µM*!
CCN1CCC(CC(=O)Nc2n[nH]c3nnc(-c4cccc(F)c4F)cc23)CC1,.,-18%
CCOC(=O)CN1C(=O)[C@]2(OCCC=C[C@@H]2C)c2ccccc21,11%[8.59 µM],1%[8.59 µM]
O=C(C=NO)NCCCCNC(=O)C=NO,13%[8.59 µM],-3%[8.59 µM]
Cc1c(C(=O)N(C)C2CCCCC2)sc2nc3ccc(N)cc3n12,?,22µM*
COc1c2c(c(CC=C(C)C)c3oc(=O)c(-c4ccc(O)cc4)c(O)c13)OC(C)(C)C=C2,-5%,2%
CC#CCN1C(=O)NC(c2ccccc2)C(C#N)=C1C (configuration not stated),-18%[8.59 µM],23%[8.59 µM]
C=C[C@H](CCCCCC)[C@@H]1C[C@H](CCCCCCCCCCC)O[P@](=O)(OC)O1,.,-33%
CO[C@H]1C[C@H](O[C@@H]2/C(C)=C/C[C@@H]3C[C@@H](C[C@]4(CC[C@H](C)[C@@H](C5CCCCC5)O4)O3)OC(=O)[C@@H]3C=C(C)/C(=N/O)[C@H]4OC/C(=C\C=C\[C@@H]2C)[C@]43O)O[C@@H](C)[C@@H]1O,-13%,7%
CCCNC(=O)OC[C@H]1O[C@H](CCON=CC[C@@H]2C=C[C@H](OC(C)=O)[C@@H](COC(C)=O)O2)C=C[C@H]1Oc1ccc(OC)cc1,.,6%[8.59 µM]
CCC1(C2CCN(Cc3ccccn3)CC2)NC(=O)N(CC2COc3ccccc3O2)C1=O (configuration not stated),-8%,-1%
COC(=O)/C=C\c1cc(O)ccc1O,25µM*,10µM*
O=c1oc2ccccc2c(O)c1Cc1c(O)c2ccccc2oc1=O,7.9µM*!,-23%[17.8 µM]
COc1ccc(CCNC(=O)C(=O)c2c[nH]c3ccccc23)cc1,3.5µM*,-3%
CCCC(C)(C)C(=O)Nc1ccc(Cl)cc1,8%,9%
C#CCN1C(=O)C2(CC(C)=C[C@@H](C)O2)c2c(Br)cccc21 (some centres not stated),34%[8.59 µM],46%[8.59 µM]
CCc1cc2c(nc1CC)CCN(CCC(C)=NO[C@H](C)c1cn([C@H](CO)Cc3ccccc3)nn1)C2,2%[8.59 µM],?
O=C(C=Cc1ccccc1)Nc1cccc(C(=O)NCCCc2ccccc2)c1,49%,30%
SMILES,Lassa entry,Marburg entry
CCN1C(=O)[C@@H]2[C@H]3[C@H](O)[C@H](O)CC(=NO[C@@H]4O[C@H](COC(C)=O)[C@@H](OC(C)=O)[C@H](OC(C)=O)[C@@H]4OC(C)=O)[C@@H]3CC[C@H]2C1=O,5%[8.59 µM],12%[8.59 µM]
CN1C=CC(=O)[C@@H](O)[C@@H]1c1ccccc1Br,20%,5%
CCCCCCCC(=O)CC[C@@H]1[C@@H](C/C=C\CCCC(=O)OC(C)C)[C@@H](O)C[C@H]1O,16µM*,?
Fc1ccc(-c2ncn(C3CCNCC3)c2-c2ccnc(Oc3ccc4c(c3)OCO4)n2)cc1,?,6.3µM*
CN1CC[C@@]23CCCCC2C1Cc1ccc(O)cc13 (some centres not stated),9%,-14%
Cc1cnc(-n2ncc(C(=O)NCCc3cccnc3)c2C)nc1-c1cccs1,8%,-19%
CO[C@@]12C[C@@H](COC(=O)c3cncc(Br)c3)CN(C)[C@H]1Cc1cn(C)c3cccc2c13,4%,-1%
O=C(O)C1=CC(=C(c2ccc(O)c(C(=O)O)c2)c2ccc(O)c(C(=O)O)c2)C=CC1=O,3%,0.44µM*
O=C(OC1Cc2c(O)cc(O)cc2OC1c1cc(O)c(O)c(O)c1-c1c(C2Oc3cc(O)cc(O)c3CC2OC(=O)c2cc(O)c(O)c(O)c2)cc(O)c(O)c1O)c1cc(O)c(O)c(O)c1 (configuration not stated),-2%,11µM*
O=C(/C=C/c1ccc(O)c(O)c1)c1ccc(O[C@@H]2O[C@H](CO)[C@@H](O)[C@H](O)[C@H]2O)c(O)c1O,2%,3.2µM*
COC1=CC2C(=O)C(C(c3ccccc3)C2C)C1(C)O (configuration not stated),-11%[8.59 µM],1%[8.59 µM]
CC(C)CNC(=O)c1cn(C2CCN(Cc3nc4ccccc4s3)CC2)nn1,-5%,2.8µM*
C=C(CO[C@@H]1C=C[C@@H](c2ccccc2)O[C@@H]1COC)c1ccccc1,9%[8.59 µM],-4%[8.59 µM]
CC(CCN1CCCc2nc(C)c(C)cc21)=NOC[C@@H](O)COCc1ccco1,-17%[8.59 µM],?
COC(=O)c1ccc(CN2C(=O)[C@]3(OCCC=C[C@@H]3C)c3cc(OC)ccc32)cc1,8%[8.59 µM],-23%[8.59 µM]
CC(C)c1ccc(Cn2ccc3c4c(N)nc(NC5CC5)nc4ccc32)cc1,13µM*,4µM*
C[C@@H]1N[S+](=O)([O-])c2c(F)cccc2O[C@H]1c1ccccc1,2%,10%
Clc1ccccc1-c1nc(N2CCNCC2)c2ccccc2n1,-12%,?
CCCC[C@@H]1CN2[C@@H](CC[C@H](C)[C@@H]2c2ccc(Br)cc2)C(=O)O1,5%[8.59 µM],5%[8.59 µM]
CCN(CC)CCOC(=O)C1(c2ccc([N+](=O)[O-])cc2)CCCC1,2%,?
CCN1C(=O)NC(c2ccc(Br)cc2)C(C(=O)OC)=C1C (configuration not stated),4%[8.59 µM],?
COC1=CC2C(=O)C(C(c3ccccc3)C2C)C1(O)c1cccc(OC)c1 (configuration not stated),8%[8.59 µM],15%[8.59 µM]
CNC[C@H](O)c1ccc(O)c(O)c1,?,7.9µM*!
Cc1nc(NCc2c(C)nn(C)c2Cl)sc1-c1ccn(CC2COc3ccccc3O2)n1 (configuration not stated),-24%,12%
CC(CCC(=O)OC[C@H]1O[C@H](C#Cc2ccccc2)C=C[C@H]1Oc1ccc(C)cc1)=NO[C@H](C)c1cn([C@@H]2COC[C@@H]2O)nn1,.,0%[8.59 µM]
Nc1c2c(nc3ccccc13)CCCC2,?,10µM*
COc1cc(OC)c2c(-c3cccc(-c4ccc(OC(F)(F)F)cc4)c3)cc(=O)oc2c1,-15%,-10%
CC(=O)Oc1cc2c(c(C)c1OC(C)=O)CC=C1[C@]3(C)CC[C@]4(C)CC[C@@](C)(C(=O)O)CC4[C@]3(C)CC[C@]12C (some centres not stated),20µM*,11µM*
CC(CC(C#N)(c1ccccc1)c1ccccc1)N(C)C (configuration not stated),?,32µM*
CCCNC(=O)OC[C@H]1O[C@H](CCON=C2c3cc(OC)ccc3O[C@H](c3cccc(OC)c3)[C@H]2O)C=C[C@H]1Oc1ccc(OC)cc1,-10%[8.59 µM],?
